The source of these data is PubChem BioAssay (Tox21).

Inconclusive results are not listed. Calls of active or inactive are those of the source. Unless noted, calls follow the shape of the full dose curve.

A short description of assay [1]: Nuclear factor erythroid 2-related factor 2/antioxidant responsive element (Nrf2/ARE) small molecule agonists: qHTS cell viability counter screen in human keratinocytes (AID 1919968; active = well fitted curve in the direction sought with a large enough effect in the repeat runs; an effect the other way counts as inactive or inconclusive; also: nearly all actives have a fitted effect of over 55% in size). The procedure, abridged: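 Measured as CellTiter-Fluor fluorescence, this readout tracks cytotoxicity in the same wells as the ARE-luciferase screen. HaCaT reporter cells (1,500/well) received compounds after a 5 h pre-incubation and were exposed for 23 h.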
On the technique in general: qHTS replaces the single test concentration by a dilution series.

Assay [2] can be described thus: Nuclear factor erythroid 2-related factor 2/antioxidant responsive element (Nrf2/ARE) small molecule agonists: luciferase reporter gene qHTS assay in human keratinocytes (AID 1919969). Also: nearly all actives have a fitted effect of over 35% in size. Background: Reporter assays use an easily measured gene product as a stand-in for the process of interest.
Assay [3] addresses Gonadotropin-releasing hormone receptor (Homo sapiens) (UniProt P30968). The experiment in a line: Human gonadotropin-releasing hormone receptor (GnRHR) small molecule agonists, calcium flux assay in GnRHR-HEK293 cells (AID 1920063). Also: nearly all actives have a fitted effect of over 35% in size. The procedure, abridged: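 Fluorescence kinetics (480 nm excitation, 540 nm emission; 3 min, 1 s steps) report calcium mobilisation in human GnRHR-HEK293 cells in agonist mode. Dye incubation: 1 h, 37 C.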
On the technique in general: A change in cytosolic calcium serves as a functional read-out for many receptors and channels.

Assay [4] concerns the target KiSS-1 receptor (Homo sapiens) (UniProt Q969F8). The experiment in a line: Human kisspeptin (KISS1R) small molecule agonists, calcium flux assay in KISS1R-HEK293 cells (AID 1920064; active = well fitted curve in the direction sought with a large enough effect in the repeat runs; an effect the other way counts as inactive or inconclusive). The procedure, abridged: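 Measures KISS1R agonism through calcium-sensitive dye fluorescence in stably transfected HEK293 cells, read for 3 min after pin-tool compound delivery; 15-point titrations in triplicate.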

Assay [5] in a line: G protein-coupled receptor (GPCR) small molecule agonists, calcium flux assay: HEK293 wild type cell line counter screen (AID 1920065). The procedure, abridged:
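Readout: fluorescence at 480 nm excitation/540 nm emission, sampled at 1 s intervals for 3 min. Cells had been cultured 18 h, then dye-loaded 1 h at 37 C before compound or ATP addition.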

Assay [6] can be described thus: p53 small molecule agonists, cell-based qHTS assay with human liver microsomes: qHTS cell viability counter screen (AID 1963579). Also: nearly all actives have a fitted effect of over 45% in size. The procedure, abridged:
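p53RE-bla cells (4,000/well) were pre-incubated 5 h at 37 C, then given compounds in DMSO plus human liver microsomes (0.5 mg/mL final) and NADPH (0.5 mg/mL final) for 16 h at 37 C. Viability was read by CellTiter-Glo luminescence.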

Assay [7] in a line: p53 small molecule agonists, cell-based qHTS assay with rat liver microsomes: qHTS cell viability counter screen (AID 1963580). Also: nearly all actives have a fitted effect of over 45% in size. The procedure, abridged:
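Viability is assessed in parallel with the p53 reporter read: HCT-116 p53RE-bla cells receive compounds plus rat microsomes and NADPH (0.5 mg/mL final apiece), incubate 16 h at 37 C, and then CellTiter-Glo luminescence is recorded.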

Assay [8] can be described thus: p53 small molecule agonists, cell-based qHTS assay: qHTS cell viability counter screen (AID 1963581). Also: nearly all actives have a fitted effect of over 45% in size. In outline: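 In the same plates used for the p53 bla reporter, HCT-116 cells given compounds for 16 h at 37 C received CellTiter-Glo; luminescence was recorded 30 min later at room temperature.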
The target in assay [9] is 5-hydroxytryptamine receptor 2A (Homo sapiens) (UniProt P28223). Put plainly: 5-hydroxytryptamine receptor 2A (HTR2A) small molecule antagonists, cell-based qHTS assay (AID 1963586). Also: nearly all actives have a fitted effect of over 45% in size. The procedure, abridged: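 Antagonist-mode intracellular calcium assay: DOI (4 nM) added after 5 min compound pre-incubation at room temperature to dye-loaded HTR2A-CHO cells. Fluorescence followed for 3 min, sampled every second.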
Chain of 5-hydroxytryptamine receptor 2A (Homo sapiens) (P28223 whole entry, looked up): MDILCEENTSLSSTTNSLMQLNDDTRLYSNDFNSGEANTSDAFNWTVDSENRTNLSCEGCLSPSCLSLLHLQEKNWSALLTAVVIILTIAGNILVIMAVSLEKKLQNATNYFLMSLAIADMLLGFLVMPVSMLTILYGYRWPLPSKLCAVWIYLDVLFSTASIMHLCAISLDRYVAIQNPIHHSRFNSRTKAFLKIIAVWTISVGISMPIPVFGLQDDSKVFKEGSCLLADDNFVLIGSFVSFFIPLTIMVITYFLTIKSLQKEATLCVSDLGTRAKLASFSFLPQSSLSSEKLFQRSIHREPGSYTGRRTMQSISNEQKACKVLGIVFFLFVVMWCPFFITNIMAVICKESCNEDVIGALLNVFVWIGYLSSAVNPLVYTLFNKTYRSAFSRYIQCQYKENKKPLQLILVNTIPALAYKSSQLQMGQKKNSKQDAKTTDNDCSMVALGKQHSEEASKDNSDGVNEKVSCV

Assay [10] shares this target. The experiment in a line: 5-hydroxytryptamine receptor 2A (HTR2A) small molecule agonists, cell-based qHTS assay (AID 1963587). Also: nearly all actives have a fitted effect of over 30% in size. In outline: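 CHO cells stably expressing human HTR2A, plated 18 h, loaded with calcium dye 1 h at 37 C. Agonist mode: compounds added and intracellular calcium fluorescence recorded kinetically for 2 min at 1 sec intervals.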
Assay [11] has as its target Muscarinic acetylcholine receptor M1 (Homo sapiens) (UniProt P11229). The experiment in a line: Cholinergic receptor muscarinic 1 (CHRM1) small molecule antagonists, cell-based qHTS assay (AID 1963588). Also: nearly all actives have a fitted effect of over 40% in size. In outline:
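CHRM1-CHO calcium-flux assay, antagonist mode. Cells were seeded 18 h, dye-loaded 1 h at 37 C and given compound for 5 min at RT, then acetylcholine was added at 50nM. FDSS fluorescence was read 3 min; 15 concentrations, three runs.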

The target is the same in assay [12]. Put plainly: Cholinergic receptor muscarinic 1 (CHRM1) small molecule agonists, cell-based qHTS assay (AID 1963589). Also: nearly all actives have a fitted effect of over 35% in size. In outline: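 Each compound was tested at 15 concentrations across three independent runs on dye-loaded CHO cells stably expressing human CHRM1, reading intracellular calcium fluorescence kinetically at 1 sec intervals.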
A short description of assay [13]: cAMP Responsive Elements (CRE) small molecule agonists, cell-based qHTS assay (AID 1963590). The procedure, abridged: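 Cell line: CRE-bla HEK 293T; medium DMEM/10% dialyzed FBS/0.1 mM NEAA/1 mM pyruvate/25 mM HEPES; 3 h compound exposure; beta-lactamase FRET readout after 2 h substrate loading at RT.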
Assay [14] in a line: cAMP Responsive Elements (CRE) small molecule antagonists, cell-based qHTS assay (AID 1963591; active = well fitted inhibition curve with a large enough effect in the signal ratio in the repeat runs, not every such curve was filed as active; the % refers to the signal ratio; also: potency is read from the fitted curve at half-maximal effect). The procedure, abridged:
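Inhibition of NKH477-driven (0.25 uM final) CRE-beta-lactamase signal in HEK293T cells, 3 h compound exposure at 37 °C, detected by FRET substrate fluorescence.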

The target of assay [15] is Beta-2 adrenergic receptor (Homo sapiens) (UniProt P07550). The experiment in a line: Adrenergic beta2 receptor (ADRB2) small molecule antagonists, cell-based qHTS assay (AID 1963592). Also: series mostly up to about 92 µM; nearly all actives have a fitted effect of over 50% in size. In outline: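 Cells (CHO, stable ADRB2 overexpression) incubated 18-20hr at 37C; compounds added from DMSO; agonist mix (1nM isoproterenol, 100uM IBMX, 25uM Ro-20-1724) added; 0.5hr RT; d2-cAMP and anti-cAMP-cryptate added; 1hr RT; 665/615 nm read.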
Chain of Beta-2 adrenergic receptor (Homo sapiens) (P07550 whole entry, looked up): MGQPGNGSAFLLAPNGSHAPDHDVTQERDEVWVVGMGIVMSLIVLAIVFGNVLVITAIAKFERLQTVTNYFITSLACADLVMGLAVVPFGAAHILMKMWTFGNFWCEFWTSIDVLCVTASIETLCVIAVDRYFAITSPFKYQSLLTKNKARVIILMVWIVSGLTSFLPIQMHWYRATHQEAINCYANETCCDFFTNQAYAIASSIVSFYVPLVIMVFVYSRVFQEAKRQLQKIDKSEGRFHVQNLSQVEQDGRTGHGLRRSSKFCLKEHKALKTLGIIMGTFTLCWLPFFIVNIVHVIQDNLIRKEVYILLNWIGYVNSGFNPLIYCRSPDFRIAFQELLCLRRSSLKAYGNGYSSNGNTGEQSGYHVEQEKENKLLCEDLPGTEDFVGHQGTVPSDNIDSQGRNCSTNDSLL

Assay [16] has as its target D(2) dopamine receptor (Homo sapiens) (UniProt P14416). Put plainly: Dopamine D2 receptor (DRD2) small molecule agonists, cell-based qHTS assay (AID 1963594). Also: nearly all actives have a fitted effect of over 35% in size. The procedure, abridged: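 HEK293 cells stably expressing human DRD2, pre-treated with PDE inhibitor Ro20-1724 (0.1 mM final) and compound 10 min at room temperature, then stimulated with NKH477 (200nM […]) for 30 min. cAMP read by HTRF (665/620 nm).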

For assay [17] the target is unchanged. Put plainly: Dopamine D2 receptor (DRD2) small molecule antagonists, cell-based qHTS assay (AID 1963595; active = well fitted inhibition curve with a large enough effect in the signal ratio in the repeat runs, with a control signal flat; the % refers to the signal ratio). The procedure, abridged:
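Antagonist mode in DRD2-HEK293 cells: after compound addition with 0.1 mM Ro20-1724, cells received quinpirole (12 nM) and NKH477 (200 nM) for 30 min at room temperature; HTRF cAMP read after 1 h detection.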

Assay [18] has as its target Beta-2 adrenergic receptor (Homo sapiens) (UniProt P07550). Put plainly: Adrenergic beta2 receptor (ADRB2) small molecule agonists, cell-based qHTS assay (AID 1963593).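 Also: CHO cells stably overexpressing human ADRB2.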 The procedure, abridged:
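CHO cells stably over-expressing ADRB2 were plated overnight at 37C, then dosed with compounds plus a stimulation mix containing 100uM IBMX and 25uM Ro-20-1724 for 0.5hr at room temperature. cAMP was measured by HTRF competition, 1hr.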

Chain of Gonadotropin-releasing hormone receptor (Homo sapiens) (P30968 whole entry, looked up): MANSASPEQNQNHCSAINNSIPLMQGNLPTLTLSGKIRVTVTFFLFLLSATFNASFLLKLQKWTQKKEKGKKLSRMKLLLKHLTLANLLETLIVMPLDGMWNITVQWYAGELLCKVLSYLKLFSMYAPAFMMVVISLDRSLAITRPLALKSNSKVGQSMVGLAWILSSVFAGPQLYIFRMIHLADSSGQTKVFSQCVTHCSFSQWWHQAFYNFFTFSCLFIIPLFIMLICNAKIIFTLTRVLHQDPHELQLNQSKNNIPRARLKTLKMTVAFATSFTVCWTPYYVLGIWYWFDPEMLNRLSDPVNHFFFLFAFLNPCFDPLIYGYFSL
Chain of D(2) dopamine receptor (Homo sapiens) (P14416 whole entry, looked up): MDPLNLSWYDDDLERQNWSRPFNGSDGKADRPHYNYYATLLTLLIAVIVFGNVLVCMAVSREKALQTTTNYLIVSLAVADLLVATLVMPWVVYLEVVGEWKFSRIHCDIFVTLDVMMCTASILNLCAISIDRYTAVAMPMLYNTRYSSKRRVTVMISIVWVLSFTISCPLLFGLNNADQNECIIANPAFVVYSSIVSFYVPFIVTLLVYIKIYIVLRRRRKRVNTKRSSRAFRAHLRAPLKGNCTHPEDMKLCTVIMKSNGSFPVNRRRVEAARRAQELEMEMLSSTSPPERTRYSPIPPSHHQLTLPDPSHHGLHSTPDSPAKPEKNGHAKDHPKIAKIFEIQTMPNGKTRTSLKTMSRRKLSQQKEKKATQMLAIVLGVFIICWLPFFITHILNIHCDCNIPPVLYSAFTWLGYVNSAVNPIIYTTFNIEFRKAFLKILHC
Chain of Muscarinic acetylcholine receptor M1 (Homo sapiens) (P11229 whole entry, looked up): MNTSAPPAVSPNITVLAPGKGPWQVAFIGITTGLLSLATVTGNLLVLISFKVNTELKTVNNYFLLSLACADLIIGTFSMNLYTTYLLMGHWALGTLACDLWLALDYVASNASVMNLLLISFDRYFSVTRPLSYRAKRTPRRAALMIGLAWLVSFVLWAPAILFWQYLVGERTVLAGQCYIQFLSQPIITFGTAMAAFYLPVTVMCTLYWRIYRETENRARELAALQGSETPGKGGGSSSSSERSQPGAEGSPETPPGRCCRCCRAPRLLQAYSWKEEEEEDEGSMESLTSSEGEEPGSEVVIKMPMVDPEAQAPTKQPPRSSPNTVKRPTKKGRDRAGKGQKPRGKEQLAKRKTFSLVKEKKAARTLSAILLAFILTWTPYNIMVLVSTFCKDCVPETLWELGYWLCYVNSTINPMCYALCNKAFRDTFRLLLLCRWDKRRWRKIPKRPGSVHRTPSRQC
Chain of KiSS-1 receptor (Homo sapiens) (Q969F8 whole entry, looked up): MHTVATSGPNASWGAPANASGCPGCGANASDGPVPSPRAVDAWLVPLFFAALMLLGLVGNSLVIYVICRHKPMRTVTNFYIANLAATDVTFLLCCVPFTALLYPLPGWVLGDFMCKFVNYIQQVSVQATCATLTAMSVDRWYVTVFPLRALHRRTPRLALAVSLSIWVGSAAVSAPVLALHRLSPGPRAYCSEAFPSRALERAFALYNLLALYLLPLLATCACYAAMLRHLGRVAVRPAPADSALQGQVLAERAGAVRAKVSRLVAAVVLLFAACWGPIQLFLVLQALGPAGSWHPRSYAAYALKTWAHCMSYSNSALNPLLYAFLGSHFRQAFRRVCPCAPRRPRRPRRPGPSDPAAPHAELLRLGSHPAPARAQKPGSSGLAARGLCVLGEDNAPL

Turning to `C[N+]1(CCC(C(N)=O)(c2ccccc2)c2ccccc2)CCCCC1`, the Potency entry in assay [1], in [2], in [3], in [4], in assay [5] and in assay [6] was “inactive” throughout. Moreover, the Potency entry in assay [7], in assay [8], in assay [9], in [10], in [11] and in [12] was “inactive” in each case. For the same molecule, the Potency entry in assay [13], in assay [14], in assay [15], in [16] and in assay [17] was “inactive” throughout.
Regarding `CCCCOC(=O)c1ccccc1N`, the Potency result in assay [1], in assay [2], in assay [3], in assay [4], in [5] and in [6] was “inactive” in each case. For the same molecule, the Potency result in assay [7], in [8], in assay [9], in assay [10], in [11] and in assay [12] was “inactive” in each case. The Potency entry in assay [15], in assay [16] and in assay [17] was “inactive” throughout. Further, in assay [14], the Potency is 61.4 µM (active).
Take `O=C(O)c1c(Cl)ccc2cc(Cl)cnc12`: the Potency result in assay [1], in assay [2], in [3], in assay [4], in assay [5] and in assay [6] was “inactive” each time. Further, the Potency result in assay [7], in assay [8], in assay [9], in assay [10], in assay [11] and in [12] was “inactive” throughout. Also, the Potency entry in assay [13], in [14], in assay [18] and in assay [17] was “inactive” each time.
`CC(C)=CC1C(C(=O)OC(C#N)c2cccc(Oc3ccccc3)c2)C1(C)C` (stereo unspecified): the Potency entry in assay [1], in assay [2], in [3], in [4], in [5] and in assay [6] was “inactive” each time. For the same molecule, the Potency result in assay [7], in [8], in assay [9], in assay [10], in assay [11] and in [12] was “inactive” throughout. In addition, the Potency entry in assay [13], in assay [14], in [15], in assay [16] and in assay [17] was “inactive” in each case.
Regarding `CCC#N`, the Potency entry in assay [1], in assay [2], in [3], in [4], in assay [5] and in assay [6] was “inactive” throughout. Further, the Potency result in assay [7], in assay [8], in [9], in assay [10], in assay [11] and in assay [12] was “inactive” each time. Moreover, the Potency entry in [13], in [14], in assay [15], in assay [18], in assay [16] and in assay [17] was “inactive” each time.
Take `CCCSP(=O)(OCC)Oc1ccc(Br)cc1Cl` (stereo unspecified): the Potency result in assay [1], in assay [2], in assay [3], in assay [4], in assay [5] and in [6] was “inactive” in each case. Besides, the Potency entry in [7], in [8], in [9], in [10], in [11] and in [12] was “inactive” throughout. The Potency result in assay [13], in assay [14], in assay [15], in assay [16] and in assay [17] was “inactive” each time.
Regarding `CC1C(=O)C[C@]2(C(C)C)C[C@H]12` (stereo partly specified), the Potency entry in assay [1], in assay [2], in assay [3], in assay [4], in assay [5] and in assay [6] was “inactive” in each case. The Potency result in assay [7], in assay [8], in assay [9], in [10], in assay [11] and in [12] was “inactive” each time. The Potency result in [13], in assay [15], in [16] and in [17] was “inactive” throughout.
For the molecule `CC(C)(C)c1ccc(CCOc2ncnc3ccccc23)cc1`, the Potency entry in [1], in assay [2], in assay [3], in [4], in assay [5] and in [6] was “inactive” each time. Further, the Potency entry in [7], in [8], in [9], in assay [10], in assay [11] and in assay [12] was “inactive” throughout. Moreover, the Potency entry in assay [14] and in [17] was “inactive” throughout.
